Compound activity (PubChem BioAssay)
Compounds with a hit are over-represented: about 3.6% of the library has one in this group of screens.
mHTT-CaM PPI inh: mHTT-calmodulin interaction abrogation. AlphaScreen His-mHTT/GST-CaM binding, luminescence. 190,000 compounds, 3.6% hits. AID 1671202. P42858. inhibition, % at 15 µM
Pf apPOL inh: Pf-apPOL DNA polymerase inhibition. Recombinant Pf-apPOL, molecular beacon fluorescence, 1.5 h. inhibition, % at 10 µM. 210,000 compounds, 0.25% hits. AID 1794808
Of the large screens only hits and unclear results are named; the others gave an inactive call. Cut-off read from the data, not from the text of the source: active = inhibition above about 50%; inactive = the rest.

O=[N+]([O-])c1ccc(SCc2ccco2)c2cccnc12	mHTT-CaM PPI inh 100.0
O=C(COc1ccc(F)cc1)N1CCC(n2nc(-c3ccsc3)ccc2=O)CC1	mHTT-CaM PPI inh 92
Cc1ccc(CNC(=O)CSc2nc3ccsc3c(=O)n2Cc2ccccc2F)cc1	none
Cc1ccccc1C(=O)Nc1cccc(NC(=O)c2sc3ccccc3c2Cl)c1	none
COc1ccccc1C(=O)NC1CCc2[nH]c3c(C)cc(Cl)cc3c2C1 (configuration not stated)	mHTT-CaM PPI inh 91.9
CCOc1ccc(C2C(C#N)=C(C(C#N)C#N)NC(O)(C3CC3)C2[n+]2ccc(C)cc2)cc1 (configuration not stated)	none
CSc1nnc(-c2nn(C)c3c2CN(C(=O)c2ccccc2Br)CC3)n1C	none
CCCCNc1nc2ccncc2n(Cc2ccccc2)c1=O	none
O=C(NCCC1=CCCCC1)c1cc(=O)c(OCc2ccc(F)cc2)co1	none
O=C(c1ccc(-c2cccnc2)nc1)N1CCN(c2ccc(Cl)cc2)CC1	none
Cc1cc2ccccc2n1CCNC(=O)C(C)(C)Oc1ccc(Cl)cc1	mHTT-CaM PPI inh 60
NC(=O)CSc1nc2ccccc2nc1SCC(N)=O	none
O=S1(=O)c2ccc(N3CCN(Cc4ccccc4F)CC3)cc2Oc2ccccc2CN1Cc1cn(Cc2ccc(F)cc2)nn1	none
COc1ccc(OCC(=O)N2CCC(n3nc(-c4ccsc4)ccc3=O)CC2)cc1	mHTT-CaM PPI inh 88
O=S(=O)(c1ccc(-c2cnco2)cc1)N1CCCC1c1ccc(F)cc1 (configuration not stated)	none (no result: mHTT-CaM PPI inh)
O=C1S/C(=C\c2ccc(O)c(O)c2)C(=O)N1c1ccc(Cl)cc1	mHTT-CaM PPI inh 88
COc1cccc(NC(=O)Nc2nnc(-c3ccccc3Cl)s2)c1	none
Cc1occc1C(=O)Nc1ccc2c(c1)OCO2	none
Cc1ccc(CN2C(=O)CCc3c(C)nc(-c4ccncc4)nc32)o1	mHTT-CaM PPI inh 71
O=C(NCc1ccccc1)Nc1cccc(-c2ccc(N3CCCC3)nn2)c1	mHTT-CaM PPI inh 85
Cc1ccc(CNc2ccc3c(c2)OCO3)cc1	mHTT-CaM PPI inh 100.5
Cc1ccc(-c2cn(CC(=O)N3CCSCC3)c(=O)o2)cc1	none
Cc1nc(N)sc1-c1csc(Nc2ccccc2)n1	mHTT-CaM PPI inh 89
CN(CCc1ccccc1)c1cc2c(c3c1ccn3C)C1CCC2C1 (configuration not stated)	mHTT-CaM PPI inh 75
O=C(Nc1nc(-c2ccccn2)cs1)c1cc2cc([N+](=O)[O-])ccc2s1	none
CCCSc1nc2c(c(=O)n1-c1ccc([N+](=O)[O-])cc1)SCC2	none
COc1ccccc1/C=c1\sc2nc3cc(C)c(C)cc3n2c1=O	none
COc1ccc(-n2nc3c(c2NC(=O)c2cccc(OC)c2)CSC3)cc1	none
COc1ccc(N2C(c3cc(OC)cc(OC)c3)=Cc3ccccc3C2CC(C)=O)cc1 (configuration not stated)	none
CSc1cccc2sc(N(CCN(C)C)C(=O)c3ccc(N(C)C)cc3)nc12	none
O=C(O)CN(C1CCCCC1)S(=O)(=O)c1ccc(Br)cc1	Pf apPOL inh 68
Cc1ccc(CN2CCc3c(cc(C(=O)Nc4ccc(N5CCOCC5)cc4)n3C)C2)cc1	none
O=C(CSc1cccc2cccnc12)Nc1nc2ccccc2s1	none
CC(C)COc1ccc2c(c1)Sc1ccccc1N2CCN(C)C	mHTT-CaM PPI inh 93
O=C(Nc1nccs1)C(=O)NC1CCCCCCC1	none
O=C(Cc1cccnc1)Nc1cccn2nc(C3CC3)nc12	none
CCOc1ccc(N=c2scc(-c3ccc(C)cc3)n2C)cc1	none
O=C(O)c1ccc([N+](=O)[O-])c2c1NC(C1CC=CCC1)C1CC=CC21 (configuration not stated)	none
N#Cc1cccc(NC(=O)N2CCc3nc[nH]c3C2)c1	none
Cc1cc2c(cc1C)NC(CC(=O)Nc1cccc(C(=O)O)c1)C(=O)N2 (configuration not stated)	none
Cc1ccc(NC(=O)/C(=C/c2ccc3c(c2)OCO3)NC(=O)c2ccco2)cc1	none
O=[N+]([O-])c1ccc(C2Nc3ccccc3-c3nc4ccccc4n32)cc1 (configuration not stated)	mHTT-CaM PPI inh 54
COc1ccc(OC)c(Nc2nc(-c3sc(N)nc3C)cs2)c1	mHTT-CaM PPI inh 81
Cc1ccc(C(=O)N2CCC(CC(=O)NCCc3c[nH]c4ccc(Cl)cc34)CC2)cc1	none
Cc1nc(-c2ccccc2)nc2c1CC(=O)N2Cc1cccs1	none
CC(C)C[C@@H](COCc1ccc(F)cc1)N1CCN(C(=O)c2cccc(C(F)(F)F)c2)CCC1=O	mHTT-CaM PPI inh 60
N#Cc1c(C(F)(F)F)cc(-c2cccs2)nc1SCC(=O)Nc1ccccc1	none
COc1ccc2c(-c3cc4cc(Br)ccc4oc3=O)cc(=O)oc2c1	none
O=C(CCc1ccccc1)NC(c1ccccc1)c1ccccc1	none
COc1ccc(OC)c(NC(=O)C2CCc3sc(C(=O)N4CCCC4)cc3C2)c1 (configuration not stated)	none
CCOc1ccc2nc(SC3CC(=O)N(c4ccc(OC)c(OC)c4)C3=O)sc2c1 (configuration not stated)	none
O=C(NC1CCCCC1)C1c2cccn2CC(=O)N1Cc1ccccc1Cl (configuration not stated)	none
COc1ccc(-n2nc(C(=O)Nc3cccc(NC(C)=O)c3)c3ccccc3c2=O)c(OC)c1	none
O=C(NCc1ccccn1)c1ccc2c(c1)OCO2	mHTT-CaM PPI inh 100
O=C(Nc1nnc(COc2ccccc2)o1)c1cc(Cl)sc1Cl	mHTT-CaM PPI inh 56
O=C(Cn1c2ccccc2c(=O)c2ccccc21)Nc1ccc(Br)cn1	none
CCOc1ccccc1C=C1Oc2cc(OCC(=O)OC(C)(C)C)ccc2C1=O	none
CN(C)c1ccc([N+](=O)[O-])cc1/C=C1\C(=O)NN(c2ccc(F)cc2)C1=O	none
Cc1c(C(=O)O)sc2ncn(CC(=O)Nc3cccc(C(F)(F)F)c3)c(=O)c12	none
Cc1ccc(SCCNC(=O)Cc2ccccc2)cc1	none
CN(C)c1cc(Nc2ccccc2)c2c3c(onc13)-c1ccccc1C2=O	mHTT-CaM PPI inh 96
COc1ccc(-c2nc3cccnc3n2C2CCN(C(=O)c3ccc(Cl)s3)C2)cc1 (configuration not stated)	mHTT-CaM PPI inh 70
CC(C)Oc1ccc(C(=O)Nc2cc(-c3nc4ncccc4o3)ccc2Cl)cc1	none
Cc1ccc(C(=O)N2CCCC(COc3cccc(C(=O)N4CCCC4)c3)C2)c(C)c1 (configuration not stated)	none
O=C(CC(=O)c1ccccc1O)c1ccc(F)cc1	none
CC1(C)Cc2cccc(OCC(=O)NCC3CCN(S(C)(=O)=O)CC3)c2O1	none
CC(C)C(=O)N(C)CC(=O)N1N=C(c2cccn2C)CC1c1ccc(Cl)cc1 (configuration not stated)	mHTT-CaM PPI inh 78
Cc1cccc(C(=O)N2CCC(=O)N([C@H](COCc3ccc(Cl)cc3)Cc3ccccc3)CC2)c1	mHTT-CaM PPI inh 99.0
O=C(C1CCCC1)N1CCCC(c2n[nH]c(C3CC3)n2)C1 (configuration not stated)	none
Cc1cc(C)c2c(c1)C1C=CCC1C(c1ccc(C(=O)O)cc1)N2 (configuration not stated)	mHTT-CaM PPI inh 74
